Measured values as given in PubChem BioAssay AID743398 (Broad Institute, 2014).
Out of some 300,000 compounds screened, about 3,600 (1.2%) were called active. No stated cut-off is given here; in the data, active means activation above about 30% (passing the limit was not always enough); inconclusive means no clear call, values can overlap the other calls. The sample as a whole holds a higher share of actives than the screen did.

Assay: activation of beta-catenin signaling reporter – cell-based, plate reader, single point, primary screen (AID 743398);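 further: 0% = neutral control wells and 100% = positive control wells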
Details: Wnt/beta-catenin reporter cell assay, activator, at 9.35 µM, active compounds read high

Row | Structure (SMILES) | activation
1 | COc1ccc(C2=NN(C(C)=O)C(c3ccccc3)C2)cc1 (stereo unspecified) | 3.24% (inactive)
2 | Cc1cccc(OCC(=O)Nc2ccccc2F)c1 | 22.2% (inactive)
3 | COc1ccc(-c2[nH]ncc2CN(C)Cc2cc(C)[nH]n2)c(F)c1 | -0.792% (inactive)
4 | COc1cccc(CNC(=O)[C@H]2CCCN2C(=O)[C@H]2CCCN2C(=O)C2CCCCC2)c1 | 0.974% (inactive)
5 | Cc1cc(Br)cn2c(Cc3ccccc3C(F)(F)F)c(-c3ccc(C#N)cc3)nc12 | -2.44% (inactive)
6 | CCc1nc2c(OCCOc3ccccc3)cccn2c1N(C)C(=O)c1ccccc1F | -2.42% (inactive)
7 | CC(C)(C)C(c1nc2ccccc2[nH]1)n1c(Cc2csc3ccccc23)nc2ccccc21 (stereo unspecified) | 15.7% (inactive)
8 | COC(=O)c1c(NC(C)=O)sc(C(=O)Nc2ccccc2OC)c1C | -1.17% (inactive)
9 | COc1ccc(OCC(=O)Nc2nnc(-c3ccco3)s2)cc1 | -4.19% (inactive)
10 | CC1CCCCC1NC(=O)Cn1c(=O)cnc2ccccc21 (stereo unspecified) | -3.58% (inactive)
11 | CN1C/C(=C/c2cccs2)C(=O)/C(=C\c2cccs2)C1 | 5.88% (inactive)
12 | C[C@@H]1ON(C)[C@H]2C[C@H]3c4cc(N5CCOCC5)ccc4CCN3C[C@@H]12 | -0.66% (inactive)
13 | Cc1nn(-c2ccc([N+](=O)[O-])cc2)c(N)c1-c1ccccc1 | 37.5% (active)
14 | NS(=O)(=O)c1cccc(NC(=O)CN2CCCc3ccccc32)c1 | -1.12% (inactive)
15 | Cc1nn(-c2ccccc2)c(-n2cccc2)c1C(=O)O | -0.442% (inactive)
16 | OC(c1ccccc1)(c1ccccc1)C1CCN(CCCOc2ccccc2)CC1 | -5.07% (inactive)
17 | c1ccc(C(=NNc2nc3ccccc3s2)c2ccccn2)cc1 | 5.23% (inactive)
18 | CC(=O)c1ccc(Nc2nc(C(N)c3ccccc3Cl)cs2)cc1 (stereo unspecified) | -4.58% (inactive)
19 | Cc1ccc2nc(-c3ccc(NC(=O)c4cccnc4)cc3)oc2c1 | 4.47% (inactive)
20 | O=C(NC1CCCC1)c1cc(-c2ccccc2)on1 | 46.9% (active)
21 | C=CCNC(=O)/C=C/c1ccc(C(C)C)cc1 | 42.6% (active)
22 | O=C(NCCc1c[nH]c2ccccc12)c1cccc(Br)c1 | 0.278% (inactive)

Row | Structure (SMILES) | activation
23 | CCCn1c(N)c(C(=O)CSc2nnc3n2CCCCC3)c(=O)[nH]c1=O | 44.1% (active)
24 | CC(C)C[C@H](NC(=O)CC1CCCC1)C(=O)N1CCC[C@H]1C(=O)NCc1ccccc1 | 3.46% (inactive)
25 | CN(Cc1ccccc1)C(=O)CCC1CCN(C(=O)c2ccco2)CC1 | -3.66% (inactive)
26 | O=C(NCCCn1ccnc1)c1cc(-c2ccccc2)on1 | 113% (active)
27 | COc1ccc(C2Nc3ccccc3C(=O)N2c2ccc(Cl)cc2)cc1Cn1cc([N+](=O)[O-])cn1 (stereo unspecified) | 63.8% (active)
28 | COC(=O)[C@]12C[C@H](CC(=O)NCCc3ccccc3OC)C(=O)N(Cc3ccccc3)C1=C[C@H](C(C)C)O[C@@H]2C1CC1 | -2.31% (inactive)
29 | COc1ccc(CNC(=O)c2ccc(-c3cccnc3)c3ccoc23)cc1OC | -3.07% (inactive)
30 | Clc1cccc2c1C1CC2CCN1Cc1ccccc1 (stereo unspecified) | -2.22% (inactive)
31 | CCCCCCCCN1C(=O)[C@@H](CC(=O)NCc2ccccc2)C[C@@]2(C(=O)OC)C1=C[C@H](C(C)(C)C)O[C@@H]2C | -15% (inactive)
32 | O=C(NCc1ccc(F)cc1)c1cc(C2CCCCN2C(=O)c2ccccn2)on1 (stereo unspecified) | -0.749% (inactive)
33 | Oc1cccc2cc(-c3ccncc3)cnc12 | 4.6% (inactive)
34 | CC(C)c1cc(C(=O)NC2CCCCCC2)c2ccccc2n1 | -2.8% (inactive)
35 | OC[C@@H]1CN(Cc2ccc(-c3ccccc3)cc2)C[C@H](n2cnc3c(NC4CCCC4)ncnc32)O1 | -4.89% (inactive)
36 | Cc1[nH]c2ccccc2c1/C=N\NC(=O)Cn1nnc(-c2ccccc2)n1 | -3.53% (inactive)
37 | Cn1c(SCc2c(F)cccc2Cl)nnc1-c1cnccn1 | 41.7% (active)
38 | COC(=O)c1ccc(-n2cnc3ccccc32)nc1 | 41.6% (active)
39 | CCCn1c(CCNc2nc(-c3ccc(OC)cc3)cs2)nc2ccccc21 | 1.69% (inactive)
40 | COC(=O)[C@]1(Cc2ccccc2)NC=C(C(=O)c2ccccc2)[C@@H]1c1cccc(OC)c1 | 2.93% (inactive)
41 | O=C(Oc1ccc(-c2nc(-c3ccccn3)no2)cc1)c1ccccc1 | 1.55% (inactive)
42 | COC(=O)C1=C(C(=O)OC)C2C=C(C(C)C)C1C(=O)C2(C)O (stereo unspecified) | -3.31% (inactive)
43 | OC[C@@H]1CN(Cc2ccc(F)cc2)C[C@H](n2cnc3c(NC4CCCC4)ncnc32)O1 | -2.91% (inactive)
44 | COC(=O)Cc1nnn2c1[C@H](C)[C@@H](OC)c1cc(Br)ccc1-2 | 2.78% (inactive)

Row | Structure (SMILES) | activation
45 | COc1cc2ccccc2cc1C(=O)Nc1ccccc1C | 38.1% (active)
46 | COc1ccc(-c2cnc3c(c2)C(=O)N([C@H](C)CO)C[C@@H](C)[C@H](CN(C)Cc2ccccc2)O3)cc1 | -0.613% (inactive)
47 | CCOC(=O)N1CCN(C(=O)COc2ccc3oc4c(c3c2)CCCC4)CC1 | -0.344% (inactive)
48 | COC(=O)[C@]12CCCCC=C1N(Cc1ccc(Cl)cc1Cl)C(=O)[C@H](CC(=O)NCc1cccc3ccccc13)C2 | -3.47% (inactive)
49 | O=C(Cc1nn[nH]n1)NCCC1=CCCCC1 | 1.57% (inactive)
50 | O=C(CSc1nc2ccccc2o1)N/N=C/c1ccccc1C(=O)O | 25.7% (inactive)
51 | Clc1ccc(-c2csc(-c3ccncc3)n2)cc1 | 6.51% (inactive)
52 | COc1cc(/C=N/Nc2nc3ccccc3s2)ccc1O | 76.9% (active)
53 | Cc1cc(C)cc(NC(=O)CSc2ccccc2)c1 | -7.62% (inactive)
54 | O=C(Nc1ccccc1F)c1ccc2c(c1)OCO2 | 44% (active)
55 | CCCCCCCCN1C(=O)[C@@H](CC(=O)N2CCN(C(=O)OCC)CC2)C[C@@]2(C(=O)OC)C1=C[C@H](C1CCCC1)O[C@@H]2C | -4.17% (inactive)
56 | Cc1cc(C)nc(N2CCC(C(=O)Nc3ccc4c(c3)OCCO4)CC2)n1 | -5.24% (inactive)
57 | Cc1ccc(-n2ncc3c(Nc4cccc(C(=O)O)c4)ncnc32)cc1 | 42.2% (active)
58 | CCCCn1nnnc1C(c1ccccc1)N1CCN(c2ccccc2OC)CC1 (stereo unspecified) | 1.03% (inactive)
59 | CS(=O)(=O)N1CCc2nc(-c3ccccc3)sc2C1 | 35.7% (active)
60 | CC(O)(c1cccc(F)c1)c1nc(-c2ccc3c(c2)OCO3)cs1 (stereo unspecified) | -1.63% (inactive)
61 | CCCCCCn1c(=O)n2n(c1=O)C[C@]1(OC(=O)NCc3ccc(OC)c(OC)c3)CN(S(=O)(=O)c3ccc(C)cc3)C[C@]1(O)C2 | -4.95% (inactive)
62 | CC(=O)Oc1ccc(Cn2c(C)c(C(=O)NCc3ccc(C#N)cc3)sc2=O)cc1 | -1.94% (inactive)
63 | CCOc1ccc(Cl)cc1-c1cc(C(=O)NCc2cccs2)[nH]n1 | -2.6% (inactive)
64 | CN(C(=O)CN1CCN(c2cc(-c3ccc(OCc4ccccc4)cc3)ncn2)CC1)c1ccccc1 | -1.53% (inactive)
65 | COc1cc(NC(=O)C2=C(C)OCCS2)c(Cl)cc1C(=O)NCCCN1CCCC(C)C1 (stereo unspecified) | 2.04% (inactive)
66 | CN(C)C(=O)c1ccc(NC(=O)COC(=O)c2cc3c(s2)CCCCC3)cc1 | 0.414% (inactive)

Row | Structure (SMILES) | activation
67 | O=C(N/N=C/c1ccc([N+](=O)[O-])o1)c1cn(-c2ccccc2)nc1-c1ccc(F)cc1 | -0.879% (inactive)
68 | N#Cc1cccc(C(=O)NCC2CCN(C(=O)C(=O)c3cc4ccccc4o3)CC2)c1 | -4.03% (inactive)
69 | Fc1ccc(-c2csc(-c3ccc(C4SCCS4)cc3)n2)cc1F | 34% (active)
70 | COC(=O)c1ccc2nc(-c3ccc(Cl)cc3)c(Cc3cccc(F)c3)n2c1 | 11.3% (inactive)
71 | O=C1c2ccccc2NC(c2ccccn2)N1NS(=O)(=O)c1ccccc1 (stereo unspecified) | 31% (active)
72 | CC1(C(=O)Nc2cccc3c2CCCC3)CCN1C(=O)C1(c2ccccc2)CC1 (stereo unspecified) | -1.58% (inactive)
73 | O=C(Cc1ccc(Cl)cc1)c1ccccc1 | 39.9% (active)
74 | CN(Cc1ccccc1)C(=O)CSc1nc2ccccc2[nH]1 | 12.8% (inactive)
75 | Cc1nc(C)c(-c2csc(NCCc3ccccc3)n2)s1 | 10.9% (inactive)
76 | COc1cccc(CC(=O)N2CCN(C(=O)C(=O)c3cccc(C(F)(F)F)c3)CC2)c1 | -3.95% (inactive)
77 | COc1cccc(C(NC(C)=O)c2nc(-c3cnc4ccccc4c3)cs2)c1 (stereo unspecified) | -0.125% (inactive)
78 | CCNC(=O)C1(C)CCCN1C(=O)c1ccc(N(C)C)cc1 (stereo unspecified) | -4.12% (inactive)
79 | CCOc1ccc2[nH]c(=S)sc2c1 | 6.79% (inactive)
80 | CCCCOCCCNC(=O)C[C@@H]1C[C@@]2(C(=O)OCC)CCCC=C2N(CCC2=CCCCC2)C1=O | -4.42% (inactive)
81 | Brc1ccc(COCCc2cn(Cc3ccccc3)c3ccccc23)cc1 | 11.3% (inactive)
82 | CCN(CC)C(=O)c1sc2nc(-c3ccccc3)ccc2c1N | 10.1% (inactive)
83 | O=C(CSc1ccc([N+](=O)[O-])cn1)Nc1ccc(N2CCOCC2)c(Cl)c1 | -0.66% (inactive)
84 | O=C(c1ccc(Cl)cc1)n1cnc2ccccc21 | 0.992% (inactive)
85 | COCCNC(=O)c1ccc2nc(Cc3ccc(OC)c(OC)c3)oc2c1 | 1.55% (inactive)
86 | C=CCN1C(=O)C(Cc2cccc(Cl)c2)S/C1=N/N=C/c1ccco1 (stereo unspecified) | -5.07% (inactive)
